aSyn 5UTR inh: MLPCN primary screen, SNCA 5' untranslated region | inhibition, % (tested at 7.5 µM) | alpha-synuclein 5'UTR reporter, inhibitor activity | actives 0.82% (n = 300,000); in the data active = inhibition above about 60%; inconclusive = no clear call, values can overlap the other calls;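 note: H4 neuroglioblastoma cells stably carrying SNCA 5'UTR luciferase fusion; 0% = DMSO wells and 100% = positive control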
KLF5 inhibitor: kruppel-like factor 5 inhibition. DLD-1 KLF5 promoter-luciferase reporter, luminescence. inhibition, % at 5 µM. actives 0.23% (n = 290,000);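 active = inhibition above a per-plate limit of that plate's mean compound inhibition plus 3 SD, cut at about 60% in these data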;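 note: 0% = DMSO wells and 100% = LY294002 at 200 µM; higher means less KLF5 promoter-driven luciferase light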
CSC inhib: blocks cancer stem cells | AID 2717 | actives 1.1% (n = 300,000) | cancer stem cell-like cells viability, luminescence | inhibition, % at 7.5 µM; in the data active = inhibition above about 75%; inconclusive = no clear call, values can overlap the other calls; tested in HMLE shEcad cells
IEC-6 cytotox: counter-screen for KLF5 inhibitors: cytotoxicity in IEC-6 cells | IEC-6 cytotoxicity, luminescence viability | inhibition, % at 5 µM | actives 0.78% (n = 290,000); in the data active = inhibition above about 22%;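 note: 0% = plate median of test compound wells and 100% = cytotoxic reference compound wells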
SKKanGAS inh: blocks kanamycin growth of S. pyogenes SKKanGAS strain; BacTiter-Glo, 6 h; inhibition, % at 7.5 µM; actives 1.3% (n = 300,000); AID 1662;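 active = mean replicate score, as percent of positive control median, at least 50; inconclusive = mean below 50 but one replicate at or above 50; inactive = mean and every replicate below 50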;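 note: strain carries kanamycin resistance gene driven by streptokinase promoter and grows in 40 µg/ml kanamycin; loss of luminescence reflects streptokinase promoter inhibition or plain growth inhibition; 0% = median of DMSO wells and 100% = positive control at its reference dose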
* marks the source's active call; other numbers are inactive results; ? = inconclusive; . = no result shown. Compounds with a hit are over-represented: about 3% of the library has one in this group of screens.

SMILES | aSyn 5UTR inh | KLF5 inhibitor | CSC inhib | IEC-6 cytotox | SKKanGAS inh
CCC(CC)NC(=O)c1cc2c(C)nn(Cc3ccccc3Cl)c2s1 | 71* | -16 | -14 | -2 | 1
Cc1ccc(NC2=C(NC(=O)c3ccccc3)C(=O)c3ccccc3C2=O)cc1Cl | 1 | -1 | 0 | 5 | 74*
Cc1noc(C)c1CSc1nc2[nH]ncc2c(=O)n1-c1ccccc1 | ? | 74* | -7 | 82* | 3
COc1ccc(/C=N/NC(=S)Nc2ccccc2[N+](=O)[O-])cc1O | -131 | -66 | 89* | 7 | -2
CC(C)N1C(=O)/C(=C\c2nc3ccccc3c(=O)n2-c2ccccc2)c2ccccc21 | -31 | 14 | 75* | 1 | 2
CN(CC(=O)Nc1ccc(Cl)c(Cl)c1)Cc1nnc(-c2ccc(F)cc2)o1 | -16 | -25 | -22 | 5 | -7
CNC(=O)NC(=O)C(C)OC(=O)c1oc2ccccc2c1CSc1ccc(Cl)cc1 (stereo not given) | 11 | -37 | 104* | -5 | 24
CC1(C)Oc2cc3oc(-c4cc(O)cc(O)c4)cc3cc2CC1O (stereo not given) | 97* | . | 3 | . | 1
O=C(CC1NCCc2ccccc21)Nc1ccc(Oc2ccccc2)cc1 (stereo not given) | 13 | 13 | 95* | 6 | 15
Cc1ccc2[nH]cc(CCNC(=O)C3CCCO3)c2c1 (stereo not given) | -3 | -32 | -15 | -4 | 1
CCCCn1c(O)c(N=NC(=O)c2ccncc2)c2cc(Br)ccc21 | 3 | 6 | 51 | 4 | 83*
COc1ccc(/C=C2\CCOC2=O)cc1 | -32 | -25 | 6 | 4 | 10
Oc1ccccc1/C=N/Nc1nccnc1Cl | 88* | -58 | 88* | 1 | 19
O=C(N/N=C/c1cn(Cc2ccccc2)c2ccccc12)c1ccncc1 | 58 | -11 | 6 | 4 | 1
O=C(OCc1ccccc1)c1cccc(-c2nnn(Cc3ccccc3)n2)c1 | -91 | -112 | 29 | -3 | 55*
COc1ccc(CCNC(=O)C(=O)NCC2CCCN2S(=O)(=O)c2ccccc2)cc1OC (stereo not given) | 3 | . | 10 | . | 3
CCN1Cc2c(/C=C/c3ccccc3)nc3ccc(OC)cc3c2N(c2cccc(Cl)c2)C1 | -66 | -3 | 107* | 0 | 9
COc1cc(SC)ccc1C(=O)Nc1ccc(Br)cn1 | 101* | -97 | -4 | -3 | -20
CN(C)CCN1C(=O)C(=O)/C(=C(/O)c2ccc(S(=O)(=O)N3CCOCC3)cc2)C1c1ccc(F)cc1 (stereo not given) | 21 | -16 | 5 | 4 | 6
CCOC(=O)C(=O)N/N=C/c1ccc(F)cc1 | -8 | -18 | -1 | 2 | 1
O=C(NNC(=S)NC(=O)c1ccco1)c1ccc(NC(=O)c2ccccc2)cc1 | -15 | -8 | -1 | 3 | 61*
O=C(Oc1ccc(Cl)c2cccnc12)N1CCCCC1 | -28 | -9 | -5 | 4 | 10
CC(C)c1ccc(OCC(=O)NN2C(=O)c3ccccc3C2=O)c(Br)c1 | -3 | -11 | . | 3 | 1
COc1cc(/C=C2/CC/C(=C/c3ccc(O)c(OC)c3)C2=O)ccc1O | -71 | -13 | 48 | -2 | ?
O=C1C(=O)N(CCN2CCOCC2)C(c2ccccc2F)/C1=C(\O)c1ccc(S(=O)(=O)N2CCOCC2)cc1 (stereo not given) | 2 | -20 | . | 6 | -3
SMILES | aSyn 5UTR inh | KLF5 inhibitor | CSC inhib | IEC-6 cytotox | SKKanGAS inh
O=C(NC(=S)NNC(=O)c1ccco1)c1ccc(F)cc1 | -2 | 3 | 4 | 7 | 45
CC(=O)Oc1ccc(C#C/C=C2\c3ccccc3C(=O)N2c2ccccc2)cc1 | . | . | 134* | . | .
O=C1NC(=O)/C(=C\c2ccc(OCc3ccccc3)cc2)S1 | -27 | -44 | 34 | 3 | 55*
Cc1ccc(C(=O)NNC2=Nc3cccc4cccc2c34)cc1 | 58 | 7 | 14 | 4 | 58*
c1ccc(CSc2nnnn2-c2ccc3c(c2)OCCO3)nc1 | -71 | 3 | 2 | -5 | 3
Cc1cccc(Nc2nc(NCc3ccco3)c3ccccc3n2)c1 | -9 | -8 | 113* | 1 | 19
CN(C)CCC(=O)C(Cc1ccccc1)c1ccccc1 (stereo not given) | 99* | . | 64 | . | -6
Cc1nc2cc(N3CCCCC3)c(NC(=O)c3ccncc3)cc2c(=O)n1Cc1ccc(Cl)cc1 | 62* | -17 | -4 | 1 | 13
Oc1c(Br)cc(Br)cc1C=Nc1ccc2c(c1)OCO2 | -66 | -2 | 12 | -3 | 12
Cc1ccccc1CN1CCCOCCS1(=O)=O | 0 | -24 | -5 | -3 | 1
Fc1cccc(CN2CCN(c3nc4nonc4nc3NC3CC3)CC2)c1 | -14 | -23 | -7 | -2 | -4
CC(=O)N1c2ccc(S(=O)(=O)N3CCC(C(=O)NC(C)c4ccccc4)CC3)cc2CC1C (stereo not given) | 18 | 7 | -10 | 3 | -1
O=C(COC(=O)Cc1cn2ccsc2n1)Nc1nc2ccccc2s1 | -1 | -10 | 3 | 9 | 80*
CSc1cccc(-c2nnc(NC(=O)c3cccc(N4C(=O)CCC4=O)c3)o2)c1 | -20 | . | 17 | . | 85*
CCOC(=O)c1csc(N)c1-c1ccc([N+](=O)[O-])cc1 | 36 | -21 | -4 | 0 | -3
CN1CCN(c2oc(-c3ccccc3)nc2S(=O)(=O)c2ccc(Br)cc2)CC1 | -6 | -20 | -4 | 0 | 8
Cc1ccc(C(O)(C(=O)NNc2ccc3ccccc3n2)c2ccc(C)cc2)cc1 | -17 | -9 | -16 | -6 | 71*
CN(C)N1C(N)=C(C#N)C(c2cccc3ccccc23)C2=C1CC(c1ccccc1)CC2=O (stereo not given) | 42 | -23 | 80* | 0 | 12
CC1CCCCC1NC(=O)C1CCC(CNc2c(N3CCCCC3)c(=O)c2=O)CC1 (stereo not given) | 22 | -6 | -2 | -6 | 2
CC(NC(=O)CCn1nc(-c2ccc(Cl)cc2)ccc1=O)c1ccccc1 (stereo not given) | -10 | 21 | 0 | -2 | -3
Cc1nc(CSc2nc3[nH]ncc3c(=O)n2-c2ccccc2)cs1 | 20 | -38 | . | -3 | 2
CCCC(=O)Nc1ccc(C(=O)Nc2ccc([N+](=O)[O-])cc2OC)cc1 | 11 | -20 | 11 | -4 | -2
Cc1csc2nc(CSc3nc4ccccc4o3)c(Br)n12 | -129 | -73 | 11 | 5 | 60*
Cc1ccc(CNC(=O)c2ccc3c(=O)c(O)c(-c4ccc(C)cc4)[nH]c3c2)cc1 | 94* | . | 42 | . | 10
CC(Oc1cccc(Cl)c1)C(=O)Nc1ccccc1N1CCCCC1 (stereo not given) | 27 | . | 36 | . | 73*
Cc1nc2cc(N3CCN(C)CC3)c(NC(=O)Cc3ccccc3)cc2c(=O)n1Cc1ccccc1 | -15 | -2 | 0 | 0 | 5
Cc1ccc(-n2c(C)nnc2SCC(=O)NC2CCCC2)cc1 | -13 | -22 | -7 | -3 | -16
O=C(c1nnsc1S(=O)c1ccc(Cl)cc1)N1CCOCC1 (stereo not given) | -50 | 14 | . | 14 | 36
O=C(NC1CCN(S(=O)(=O)c2cccc(Cl)c2)CC1)C1CCCCC1 | 24 | -6 | -5 | 1 | -4
Cc1ccc(NC(=O)c2cc(-c3ccc(C)c(C)c3O)n[nH]2)cc1C | 1 | -23 | 14 | 7 | -1
